Source: PubChem BioAssay (Tox21)
Inconclusive results are not listed. Calls of active or inactive are those of the source. Calls come from the whole dose curve.

What follows are compounds tested against Vitamin D3 receptor (Homo sapiens) (UniProt P11473) (assay: qHTS assay to identify small molecule agonists of the vitamin D receptor (VDR) signaling pathway (AID 743222)). Conditions: HEK293T VDR-UAS-bla, beta-lactamase FRET ratio, 16 h; series mostly up to 63.5 µM.
From the text: National Center for Advancing Translational Sciences [NCATS]
NIH Chemical Genomics Center [NCGC]
U.S. Environmental Protection Agency [EPA]
National Institutes of Environmental Health Sciences [NIEHS]
National Toxicology Program [NTP]
U.S. Food and Drug Administration [FDA]
The vitamin D receptor (VDR), a member of nuclear hormone receptor superfamily, plays a critical role in calcium homeostasis and bone metabolism. It is also involved in cell differentiation and growth, and thrombogenicity.
Tox21 Assay Protocol Summary:
VDR-bla cells were dispensed at 2,000 cells/6 uL/well into black wall/clear-bottom 1536-well plates using a Multidrop Combi (Thermo Fisher Scientific, Waltham, MA) dispenser. After the assay plates were incubated at a 37C and 5% CO2 for 4 h, 23 nL of compounds dissolved in DMSO, positive controls or DMSO only was transferred to the assay plate by a Pintool station (Kalypsys, San Diego, CA). The plates were incubated at 37C and 5% CO2 for 16 h. After 1 uL of LiveBLAzerTM B/G FRET substrate was added using a Bioraptr Flying Reagent Dispenser (FRD) workstation (Beckman Coulter, Indianapolis, IN, USA), the plates were incubated at room temperature for 2 h, and fluorescence intensity was measured by an Envision plate reader (PerkinElmer, Shelton, CT).

Sequence of Vitamin D3 receptor (Homo sapiens) (P11473 whole entry, looked up): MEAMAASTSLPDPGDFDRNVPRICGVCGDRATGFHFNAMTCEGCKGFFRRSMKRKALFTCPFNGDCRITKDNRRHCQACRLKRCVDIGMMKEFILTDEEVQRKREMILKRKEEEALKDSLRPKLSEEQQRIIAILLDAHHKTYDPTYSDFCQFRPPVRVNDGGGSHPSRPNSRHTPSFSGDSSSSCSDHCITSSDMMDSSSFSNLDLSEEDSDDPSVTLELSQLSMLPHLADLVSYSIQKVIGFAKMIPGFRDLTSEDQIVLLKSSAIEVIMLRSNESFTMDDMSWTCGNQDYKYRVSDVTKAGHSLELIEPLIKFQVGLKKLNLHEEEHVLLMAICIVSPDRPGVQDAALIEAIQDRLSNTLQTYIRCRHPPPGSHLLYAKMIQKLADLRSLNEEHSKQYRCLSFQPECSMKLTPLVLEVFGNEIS

SMILES	outcome
O=P(OCCCl)(OCCCl)OCCCl	inactive
CCC1(c2ccc(N)cc2)CCC(=O)NC1=O (stereo not given)	inactive
O=C(O)c1nn(Cc2ccc(Cl)cc2Cl)c2ccccc12	inactive
COc1ccc(CO)cc1	inactive
c1ccc(C2CO2)cc1 (stereo not given)	inactive
O=C(O)CF	inactive
CCC/C=N/O	inactive
CNC(=O)Oc1cccc2c1OC(C)(C)C2	inactive
N#Cc1nn(-c2c(Cl)cc(C(F)(F)F)cc2Cl)c(N)c1S(=O)C(F)(F)F (stereo not given)	inactive
CC1(C)C(C(=O)OC(C#N)c2cccc(Oc3ccccc3)c2)C1(C)C (stereo not given)	inactive
CCOC(=O)c1ccccc1N	inactive
O=[N+]([O-])/N=C1\NCCN1Cc1ccc(Cl)nc1	inactive
Cn1c(-c2ccccc2)cc(-c2ccccc2)[n+]1C	inactive
CC[n+]1c(-c2ccccc2)c2cc(N)ccc2c2ccc(N)cc21	inactive
ClCc1ccccn1	inactive
C=CC(Cl)CCl (stereo not given)	inactive
N#Cc1c(Cl)c(Cl)c(Cl)c(C#N)c1Cl	inactive
CCCCOCCOC(C)=O	inactive
C[N+](C)(C)C	inactive
NC(=O)CN1CCCC1=O	inactive

SMILES	outcome
Clc1ccccc1-c1nnc(-c2ccccc2Cl)nn1	inactive
CS(=O)(=O)NC(=O)c1cc(Oc2ccc(C(F)(F)F)cc2Cl)ccc1[N+](=O)[O-]	inactive
Nc1ccc2ccccc2c1	inactive
CC(C)(O)C#N	inactive
COC(=O)Nc1nc2ccccc2[nH]1	inactive
CC1=C(C(=O)Nc2ccccc2)SCCO1	inactive
CCOS(=O)(=O)OCC	inactive
Cc1cc(Cl)ccc1N=CN(C)C	inactive
COP(=O)(NC(C)=O)SC (stereo not given)	inactive
C[C@]12CC[C@H]3[C@@H](CCC4=CC(=O)CC[C@@H]43)[C@@H]1CC[C@@H]2O	inactive
COP(=S)(OC)SCn1nnc2ccccc2c1=O	inactive
N#Cc1cccnc1	inactive
CCCCSP(=O)(SCCCC)SCCCC	inactive
CC(C)=CC1C(C(=O)OCc2cccc(Oc3ccccc3)c2)C1(C)C (stereo not given)	inactive
C=C(C)C#N	inactive
[CH3][Sn]([Cl])([Cl])[Cl]	inactive
Cc1cccc(N=Nc2ccc(N(C)C)cc2)c1	inactive
CCCCCCCCCc1ccc(O)cc1	inactive
N#CC(c1ccccc1)c1ccccc1	inactive
Clc1cccc(Cl)c1	inactive
